Source: PubChem (The Scripps Research Institute Molecular Screening Center)
In the library only some 4.1% were active in any assay of this set; here they are far more common.
hcDAF12 agonist: activates DAF-12 receptor from parasite H. contortus | HEK293 hcDAF-12 lit1-tk-luc reporter, luminescence; 0% DMSO, 100% Δ7-dafachronic acid | activation, % at 6.8 µM | 1.4% of 370,000 active | AID 652067;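 active = activation above the mean of all tested compounds plus 3 SD, cut at about 5.5% in these data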;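 note: 100% = response to 3 µM Δ7-dafachronic acid high control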
ssDAF-12 act: S. stercoralis DAF-12 activation, primary screen | HEK293 ssDAF-12/GRIP1 lit1-tk-luc reporter, luminescence; % of 3 µM dafachronic acid response | activation, % at 6.8 µM | 1% of 370,000 active;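 active = activation above the mean over all tested compounds plus 3 SD, cut at about 0.9% in these data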;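 note: 0% = DMSO-only wells and 100% = 3 µM delta7-dafachronic acid wells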
DAX1 inh-1: DAX1 (NR0B1) inhibition, primary screen; HEK293T StAR-luciferase reporter, SF-1/DAX-1 repression relief; inhibition, % at 6.8 µM; 1.1% of 370,000 active; AID 652010;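 active = inhibition above the mean over all tested compounds plus 3 SD, cut at about 3.6% in these data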;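 note: 0% = DAX-1 cells with DMSO and 100% = cells lacking DAX-1 with DMSO; higher inhibition means more luminescence from relief of DAX-1 repression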
DAX1 inh-2: inhibitors of human orphan nuclear receptor DAX1 (NR0B1) | P51843 | HEK293 Gal4-DAX1 luciferase reporter, luminescence | inhibition, % at 6.75 µM | 0.99% of 340,000 active | AID 504766;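 active = inhibition above the mean over all tested compounds plus 3 SD, cut at about 4.2% in these data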;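 note: 0% = DAX1-transfected cells with DMSO and 100% = empty-vector control cells with DMSO; inhibition shows as a rise in luminescence from relieved DAX1 repression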
Target sequence (P51843 207-470 limits assumed): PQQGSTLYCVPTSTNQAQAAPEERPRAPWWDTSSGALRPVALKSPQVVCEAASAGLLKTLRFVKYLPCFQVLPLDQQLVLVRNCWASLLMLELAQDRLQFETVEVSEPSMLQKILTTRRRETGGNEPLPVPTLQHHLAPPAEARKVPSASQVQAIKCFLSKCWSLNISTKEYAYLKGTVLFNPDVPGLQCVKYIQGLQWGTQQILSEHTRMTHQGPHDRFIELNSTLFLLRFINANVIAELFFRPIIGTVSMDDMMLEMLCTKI
hgDAF-12 ag: agonists of H. glycines DAF-12 nuclear receptor | HEK293 GAL4-hgDAF12 UAS-luciferase reporter, agonist luminescence; normalized to butyrate control | activation, % at 6.8 µM | 1.8% of 370,000 active;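 active = activation above a cutoff set at the mean of all screened compounds plus 3 SD, cut at about 10% in these data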;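 note: 0% = DMSO wells and 100% = sodium butyrate wells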
hgDAF12 ag: hgDAF-12 agonism, confirmation assay; shares compounds with hgDAF-12 ag; HEK293 GAL4-hgDAF12 luciferase reporter, agonist mode; percent of butyrate response; activation, % at 6.8 µM; 80% of 3,300 active; AID 743050;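 active = mean activation over triplicate wells above the hit cutoff derived from the earlier primary screen, cut at about 11% in these data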;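 note: 0% = DMSO low control and 100% = 2 mM sodium butyrate high control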
LXRb DAF12 ctr: LXR-beta agonism as DAF-12 counter-screen; HEK293 Gal4-LXR luciferase reporter, 24 h; activation, % at 6.8 µM; 3,300 tested, under 10 active; shares compounds with hgDAF-12 ag; AID 743051;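 active = mean activation of the triplicate above a set limit carried over from the primary screen, none filed active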
Starred values were filed as active, the others as inactive; . = no result shown.

SMILES	hcDAF12 agonist	ssDAF-12 act	DAX1 inh-1	DAX1 inh-2	hgDAF-12 ag	hgDAF12 ag	LXRb DAF12 ctr
CN(C)c1cccc(C(=O)NNC(=O)CN2C(=O)C3CC=CCC3C2=O)c1 (stereo not drawn)	3.7	-0.7	3.1	5.7*	14.5*	3.2	0.8
OC(c1ccccc1)c1nc(-c2ccc(F)c(Cl)c2)cs1 (stereo not drawn)	0.6	0.0	-1.8	.	4.1	.	.
Cc1c(C(=O)N2CCc3ccccc3C2)sc2nc(-c3ccccc3)cn12	-1.3	-0.8	0.2	-0.9	1.0	.	.
Cn1ccc2ccc(-c3ccc4c(c3)[C@]3(CCC[C@@H](OCc5ccccc5)[C@@H]3NC(=O)CCc3ccccc3)C(=O)N4Cc3ccccc3)cc21	-1.8	-1.5	-0.1	.	-0.8	.	.
O=S1(=O)c2ccc(Br)cc2OC[C@@H](c2ccccc2)N1Cc1cn(Cc2ccccc2)nn1	-0.6	-1.2	-0.8	.	2.7	.	.
COc1ccc(C(=O)CSc2cc(C)[nH]c(=O)n2)cc1	4.7	0.9	3.7*	1.0	13.6*	11.3*	0.4
CCOC(=O)Cc1ccc2sc(-c3ccccc3)nc2c1	3.7	-0.1	3.0	3.6	13.4*	13.6*	0.7
COc1ccc(Cn2cc(COC(=O)NCC(C)C)nn2)cc1	-1.5	-0.8	-0.6	.	3.4	.	.
Cc1cccc(C)c1NC(=O)C1C(c2ccc3c(c2)OCO3)=Nc2ccccc2N1C(=O)c1ccccc1 (stereo not drawn)	0.2	-1.0	1.3	.	-0.3	.	.
CCOc1ccc2nc(NC(=O)CCC(=O)c3cccs3)sc2c1	4.7	-0.2	1.4	3.0	13.3*	14.8*	0.6
CN1/C(=C\C(=O)c2cccnc2)Sc2ccccc21	2.0	-0.7	3.3	1.4	17.6*	11.5*	0.6
COC(=O)c1sc(NC(=O)c2ccoc2C)nc1C	-0.6	-0.3	1.3	-0.7	3.1	.	.
O=C(Nc1ccc([N+](=O)[O-])cc1)Nc1ccc2c(c1)OCCO2	2.8	0.1	0.1	3.1	17.1*	19.5*	0.8
CSc1ccccc1C(=O)OCC(=O)Nc1c(C)n(C)n(-c2ccccc2)c1=O	-1.8	-1.8	0.1	0.1	-3.2	.	.
Cc1ccc(Nc2nc(N)nc(CSc3ncccn3)n2)cc1	3.0	0.6	1.7	2.3	16.0*	14.3*	0.9
Cc1cccc(C)c1-n1nnnc1C(c1ccnc2ccccc12)N(CCN(C)C)Cc1ccccc1 (stereo not drawn)	-1.3	-0.2	-1.2	.	-2.4	.	.
O=C(Nc1ccc2c(c1)OCCO2)NC1CCCCC1	5.2	0.5	2.5	0.0	13.5*	16.4*	0.7
COc1ccc(COc2cccnc2N)cc1	1.6	-1.0	0.8	1.8	3.3	.	.
CN(CC(=O)N1CCc2ccccc21)S(=O)(=O)c1cccs1	2.9	0.2	2.6	2.2	13.4*	11.8*	0.6
Nc1ccc(CCc2nc3ccccc3o2)cc1	1.7	-0.8	3.5	0.7	13.5*	13.1*	0.6
CC(C)(C)CC(=O)O/N=C(\N)c1ccccn1	6.3*	-0.1	3.0	0.3	13.8*	12.8*	0.8
C[C@@H]1CCN(C2CC2)S(=O)(=O)c2ccc(N3CC[C@@H](N(C)C)C3)cc2O1	-1.6	-0.8	-0.8	.	0.5	.	.
COc1ccccc1C(=O)N/C(=N/c1nc(C)cc(C)n1)Nc1ccccc1	4.9	0.3	1.0	-0.5	13.6*	-1.6	0.0
O=C(Nc1ccc2c(c1)OCO2)Nc1ccc2c(c1)OCO2	5.2	0.5	4.0*	1.4	22.2*	16.8*	0.7
Nc1c(C(=O)N2CCOCC2)sc2nc3c(cc12)CCC3	3.8	0.0	2.4	-0.4	15.9*	12.8*	0.6
SMILES	hcDAF12 agonist	ssDAF-12 act	DAX1 inh-1	DAX1 inh-2	hgDAF-12 ag	hgDAF12 ag	LXRb DAF12 ctr
O=C(CCl)NNC(=O)c1c(O)c2ccccc2[nH]c1=O	-0.6	-1.4	-1.3	-1.0	-5.3	.	.
COc1ccc(S[C@]2(C(=O)N3CCCC3)CC(=O)N(C(=O)/C=C/c3ccccc3)[C@@H]2c2ccc(OC)cc2)cc1	-2.0	-0.7	-3.0	.	-3.5	.	.
Cc1ccc2cc3cc(C(=O)NC4CC4)oc3nc2c1	-0.7	-0.9	2.6	0.1	4.0	.	.
O=C(Nc1ccc(F)c(Cl)c1)c1nsc(Cl)c1Cl	4.3	0.7	2.4	4.2	13.5*	15.8*	0.8
Fc1cc(Cl)cc2ccc(-c3ccccc3)nc12	2.9	0.8	1.7	.	15.2*	8.9	0.2
O=c1c2c(nc3cc(-c4ccc(F)cc4)[nH]n13)CCC2	6.4*	-0.2	4.1*	1.2	15.0*	16.8*	1.0
O=C(N/N=C/c1cccnc1)c1cccc(Br)c1	3.3	-1.2	0.6	2.0	1.4	.	.
CCOC(=O)C1CCCN(C(=O)c2ccc3nc(-c4cccc(OC)c4)oc3c2)C1 (stereo not drawn)	3.3	-0.2	-3.5	-1.8	14.4*	11.6*	0.5
COc1ccc(-c2nc(S(=O)(=O)c3ccccc3)c(N3CCN(C)CC3)o2)cc1	-2.4	-1.5	-1.7	0.4	0.5	.	.
